Activity calls are given as the source filed them.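 Rule for the calls, unless noted: active = visually confirmed hit in the image check and inhibition above 20%; inconclusive = visually confirmed hit but inhibition not above 20%; inactive = no visual hit in the image check.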
Experiments:
[1] = inhibitors of TNFa-induced NFkB p65 translocation, primary screen, imaging, HUVEC, MLSMR starter and 10KST1 sets (AID 438;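 active = inhibition above 20% together with a positive visual image hit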;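 note: compound added about 3h40 before a 20 min TNFalpha stimulation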;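 for inhibition: signal is the nuclear over cytoplasmic p65 intensity ratio per well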); conditions: HUVEC TNFa-induced p65 nuclear translocation; cell count: measured here: nuclei count (cytotoxicity indicator), at 2.08 µM unless noted; inhibition: at 2 µM, stronger effect = higher value unless noted
[2] = reduction of polyQ htt aggregates in cells – imaging, exon1htt(103Q)mCFP cells, high-content imaging, primary screen (AID 483;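 active = visual image review flags a hit and inhibition of aggregation exceeds 20%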;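 note: compound exposure lasted 3 days before fixation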;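 for nuclei count: percent of the per-plate median nuclei count of sample wells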); conditions: exon1htt(103Q)mCFP cell line, aggregate imaging, at 2 µM; inhibition of aggregation: stronger effect = higher value; nuclei count: measured here: cell count, toxicity
[3] = endothelial E-selectin expression blockers – imaging, HUVEC, immunofluorescence, MLSMR starter and 10KST1 sets, primary screen (AID 487); conditions: HUVEC TNFalpha-induced E-selectin immunofluorescence imaging, at 2 µM; inhibition: stronger effect = higher value; nuclei count: measured here: cell number, toxicity;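 for inhibition: signal is fraction of cell area covered by stained E-selectin grains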;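 for nuclei count: 100% = median nuclei count of all wells on the same plate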
[4] = molecular target: Voltage-gated potassium channel subunit beta-2 (Rattus norvegicus) (UniProt P62483); experiment: inhibitors of rat Kvbeta2 reductase activity – biochemical, NADPH fluorescence, primary screen (AID 622;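 active = fluorescence slope higher than the sample average by over 3 SD, cut at about -0.22 in these data, passing the limit was not always enough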;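 note: slope of raw intensity against log time taken from 70 to 1610 s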); conditions: recombinant KvBeta, 4-cyanobenzaldehyde reduction, at 10 µM, stronger effect = higher value
[5] = molecular target: Voltage-gated potassium channel subunit beta-2 (Rattus norvegicus) (UniProt P62483); experiment: enhancers of rat Kvbeta2 NADPH turnover – biochemical, NADPH fluorescence, primary screen (AID 623;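 active = NADPH fluorescence slope more negative than the mean of all samples by about 3 SD, 99.7% confidence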;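 note: fluorescence intensity change per second fitted from 20 to 320 s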); conditions: Recombinant KvBeta, NADPH fluorescence decrease slope, 10 min; at 10 µM; stronger effect = lower value
[6] = molecular target: Alpha-2C adrenergic receptor (Homo sapiens) (UniProt P18825); experiment: compounds altering alpha2C-coupled GIRK flux – cell-based, HEK293 alpha2C/GIRK1/2, thallium flux, primary screen (AID 624;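 active = fluorescence slope after compound addition differing from the mean of all screened samples at 99.7% confidence, in either direction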;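 note: slope of fluorescence ratio to pre-addition baseline per second over 15 to 24 s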); conditions: thallium flux BTC fluorescence, at 10 µM, actives lie on both sides
[7] = blockers of RIG-like receptor reporter activation – cell-based, Sendai virus stimulus, luciferase, 10K MLSCN set, TLR/RLR signaling modifier project, primary screen (AID 602276;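 active = inhibition at or above 50% at 10 µM; inactive = inhibition below 50%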;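 note: firefly luciferase from ISG56 promoter only with Renilla not read in this screen; 0% = Sendai virus plus DMSO and 100% = medium plus DMSO without virus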); conditions: HEK293 RL24 IRF3 luciferase reporter, at 10 µM, stronger effect = higher value
[8] = TLR3 IRF3 reporter activation blockers – cell-based, poly I:C stimulus, luciferase, 10K MLSCN set, primary screen (AID 602277;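 active = inhibition of the reporter signal at or above 50%; inactive = inhibition below 50%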); conditions: HEK293-TLR3 RL24 IRF3 luciferase reporter, at 10 µM, stronger effect = higher value
[9] = molecular target: Muscarinic acetylcholine receptor M4 (Homo sapiens) (UniProt P08173); experiment: M4-linked GIRK flux change, two-sided – cell-based, HEK293 M4/GIRK, thallium flux, BTC-AM, M4 allosteric agonist project, primary screen (AID 625;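 active = fluorescence slope after compound addition differing from the mean of all tested samples at 99.7% confidence, mostly higher but some lower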;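 note: thallium influx through GIRK channels coupled to M4 in HEK293 cells with BTC-AM dye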); conditions: at 10 µM, actives lie on both sides
[10] = inhibitors of larval lipid processing in zebrafish, primary screen, whole organism, PED6 fluorescence, gall bladder and intestine (AID 686;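 active = a full or partial loss of lipid-probe fluorescence in the fish gall bladder, intestine or both, judged by eye; inactive = no fluorescence loss, or compound toxic to the fish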;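 note: larvae 5 to 7 days old with five fish per well; signal comes from phospholipase A2 cleavage of quenched PED6 carried via bile; overnight exposure to compound and PED6 before scoring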); conditions: Zebrafish larvae PED6 lipid processing, fluorescence scoring

Alpha-2C adrenergic receptor (Homo sapiens), sequence (P18825 whole entry, looked up): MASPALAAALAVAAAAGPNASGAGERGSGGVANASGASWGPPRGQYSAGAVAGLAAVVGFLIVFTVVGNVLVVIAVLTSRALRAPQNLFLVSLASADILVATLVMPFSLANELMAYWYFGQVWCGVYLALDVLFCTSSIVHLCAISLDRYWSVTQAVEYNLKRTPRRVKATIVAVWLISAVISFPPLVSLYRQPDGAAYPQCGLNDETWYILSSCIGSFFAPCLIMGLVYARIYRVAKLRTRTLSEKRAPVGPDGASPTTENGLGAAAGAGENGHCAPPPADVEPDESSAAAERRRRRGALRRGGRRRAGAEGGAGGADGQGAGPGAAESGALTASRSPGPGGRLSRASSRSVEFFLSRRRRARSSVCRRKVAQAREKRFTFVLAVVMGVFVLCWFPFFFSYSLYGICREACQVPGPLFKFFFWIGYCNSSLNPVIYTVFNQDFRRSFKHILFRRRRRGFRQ
Voltage-gated potassium channel subunit beta-2 (Rattus norvegicus), sequence (P62483 whole entry, looked up): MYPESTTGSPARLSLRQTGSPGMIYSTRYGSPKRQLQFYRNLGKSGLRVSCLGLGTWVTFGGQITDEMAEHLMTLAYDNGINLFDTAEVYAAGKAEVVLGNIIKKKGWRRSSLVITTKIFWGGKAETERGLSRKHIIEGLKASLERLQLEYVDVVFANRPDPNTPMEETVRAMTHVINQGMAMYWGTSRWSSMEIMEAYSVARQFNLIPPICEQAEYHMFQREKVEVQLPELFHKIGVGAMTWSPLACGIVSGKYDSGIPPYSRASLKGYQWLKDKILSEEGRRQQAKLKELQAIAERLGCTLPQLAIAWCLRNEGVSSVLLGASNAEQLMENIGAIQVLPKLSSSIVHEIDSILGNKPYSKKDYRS
Muscarinic acetylcholine receptor M4 (Homo sapiens), sequence (P08173 whole entry, looked up): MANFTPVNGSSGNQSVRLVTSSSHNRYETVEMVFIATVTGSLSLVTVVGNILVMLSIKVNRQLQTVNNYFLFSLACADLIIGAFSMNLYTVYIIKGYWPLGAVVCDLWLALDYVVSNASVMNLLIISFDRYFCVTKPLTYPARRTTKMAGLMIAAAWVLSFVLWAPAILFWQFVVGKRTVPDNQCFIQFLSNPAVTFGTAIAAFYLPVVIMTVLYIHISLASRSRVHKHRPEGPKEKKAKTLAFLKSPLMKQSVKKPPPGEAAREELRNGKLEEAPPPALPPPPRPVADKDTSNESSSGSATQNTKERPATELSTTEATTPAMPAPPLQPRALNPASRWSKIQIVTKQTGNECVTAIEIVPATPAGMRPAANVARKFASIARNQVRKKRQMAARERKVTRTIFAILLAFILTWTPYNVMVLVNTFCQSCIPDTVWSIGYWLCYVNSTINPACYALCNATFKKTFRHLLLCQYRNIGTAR

| Compound | cell count [1] | inhibition [1] | inhibition of aggregation [2] | nuclei count [2] [%] | inhibition [3] | nuclei count [3] [%] | fluorescence slope [4] | NADPH fluorescence slope [5] | slope [6] | inhibition [7] | inhibition [8] | fluorescence slope [9] | outcome [10] |
| --- | --- | --- | --- | --- | --- | --- | --- | --- | --- | --- | --- | --- | --- |
| CC(=NCCCN1CCOCC1)c1c(O)n(-c2ccccc2C)c(=O)[nH]c1=O | 377 | 3.3% (inactive) | -27.1% (inactive) | 107 | -21.8% (inactive) | 112 | -0.506 (inactive) | -3.5e-05 (inactive) | 0.00474 (inactive) | 7.9% (inactive) | 15% (inactive) |  |  |
| COC(=O)c1ccccc1-n1c(C)nc2ccccc2c1=O | 328 | -4.4% (inactive) | -24.8% (inactive) | 103 | -140% (inactive) | 115 | -0.605 (inactive) | 4.4e-06 (inactive) |  | -2.94% (inactive) | -2.38% (inactive) | 0.00587 (inactive) |  |
| Cn1c(O)c(C=NCc2ccco2)c(=O)n(C)c1=O | 327 | -3.8% (inactive) | -8.5% (inactive) | 109 | -150% (inactive) | 118 | -0.557 (inactive) | 3.2e-06 (inactive) |  | 22.6% (inactive) | 14.6% (inactive) | 0.00416 (inactive) |  |
| CCOc1ccc(Br)c(C2(O)CC(C)N(C)CC2C)c1 (configuration not stated) | 607 | -10.1% (inactive) | -25.8% (inactive) | 122 | -36.6% (inactive) | 121 | -0.398 (inactive) | -8.9e-05 (inactive) |  | 12.4% (inactive) | 21.4% (inactive) | 0.00551 (inactive) |  |
| O=C(NC1(C(F)(F)F)Oc2ccc(Cl)cc2O1)N1CCC2(CC1)OCCO2 (configuration not stated) | 676 | -22.3% (inactive) | -18.5% (inactive) | 114 | -97.5% (inactive) | 108 | -0.513 (inactive) | -9.9e-05 (inactive) | 0.00493 (inactive) | 8.96% (inactive) | 38.5% (inactive) |  |  |
| Cc1[nH]c2c(Cl)cccc2c1CCN | 517 | 3.9% (inactive) | 1.5% (inactive) | 86.5 | -19.9% (inactive) | 110 | -0.427 (inactive) | -1.2e-05 (inactive) |  | 13% (inactive) | 18.6% (inactive) | 0.0063 (inactive) |  |
| NC(=O)CSP(=O)(c1ccccc1)c1ccccc1 | 427 | -3.5% (inactive) | 4.2% (inactive) | 110 | -31.5% (inactive) | 105 | -0.541 (inactive) | -3.8e-05 (inactive) |  | 6.33% (inactive) | 18.3% (inactive) | 0.00487 (inactive) |  |
| C=CCN1C(=O)C2(C(C(=O)OCC)=C(N)Oc3c2c(=O)oc2ccccc32)c2ccccc21 (configuration not stated) | 679 | -7.1% (inactive) | 10.1% (inactive) | 93.2 | -41% (inactive) | 91.1 | -0.467 (inactive) | -0.000107 (inactive) | 0.00519 (inactive) | 13.6% (inactive) | 21.3% (inactive) |  | inactive |
| CC(=NCc1cccnc1)c1c(O)n(Cc2ccccc2)c(=O)[nH]c1=O | 421 | 1.2% (inactive) | -11.9% (inactive) | 120 | -174% (inactive) | 126 | -0.492 (inactive) | 0.000113 (inactive) |  | 9.01% (inactive) | 3.95% (inactive) | 0.0065 (inactive) |  |
| CNP1(NC)=NC(C(F)(F)F)=NC(C(F)(F)F)=N1 | 338 | -24% (inactive) | 6.8% (inactive) | 112 | -0.4% (inactive) | 89.8 | -0.447 (inactive) | -3.2e-05 (inactive) | 0.00454 (inactive) | -2.73% (inactive) | 97.8% (active) |  | inactive |
| COc1ccccc1CN1CCN(C(=O)Cc2ccccc2)CC1 | 466 | 5.9% (inactive) | 2.7% (inactive) | 101 | 18.9% (inactive) | 112 | -0.326 (inactive) | 3.1e-06 (inactive) | 0.00694 (inactive) | -1.53% (inactive) | 3.43% (inactive) |  | inactive |
| COc1cc(C2NCc3ccccc3-n3cccc32)ccc1O (configuration not stated) | 660 | -19.1% (inactive) | 12.9% (inactive) | 123 | -128% (inactive) | 110 | -0.487 (inactive) | -3.3e-05 (inactive) |  | -1.03% (inactive) | -2.21% (inactive) | 0.00515 (inactive) |  |
| COc1ccc(CN2CCN(C(=O)Cc3ccccc3)CC2)c(OC)c1 | 402 | 2.1% (inactive) | 8% (inactive) | 94 | -13.2% (inactive) | 114 | -0.6 (inactive) | 1.9e-05 (inactive) | 0.00526 (inactive) | 15.3% (inactive) | 25.6% (inactive) |  |  |
| O=C1CC(N2CCC(n3c(=O)[nH]c4ccccc43)CC2)C(=O)N1c1ccc(F)cc1 (configuration not stated) | 366 | 3.6% (inactive) | 6.3% (inactive) | 90.7 | -52.5% (inactive) | 93.7 | -0.315 (inactive) | 1.5e-05 (inactive) | 0.0029 (inactive) | 6.41% (inactive) | 18.8% (inactive) |  |  |
| Cc1ccc(S(=O)(=O)Cc2ccc(C(=O)N3CCC4(CC3)OCCO4)o2)cc1 | 602 | -6.9% (inactive) | 16.1% (inactive) | 113 | -17.6% (inactive) | 102 | -0.432 (inactive) | -0.000506 (inactive) |  | -7.38% (inactive) | -9.45% (inactive) | 0.00517 (inactive) |  |
| CCC(C)NC(=O)c1c(N)n(CC2CCCO2)c2nc3ccccc3nc12 (configuration not stated) | 603 | -1.4% (inactive) | -0.7% (inactive) | 80.9 | -13.3% (inactive) | 128 | -0.058 (active) | 1.6e-05 (inactive) |  | 14.8% (inactive) | 17.6% (inactive) | 0.00598 (inactive) |  |
| CCOC(=O)C(O)(c1ccc(N(CC)C(=O)OC)cc1)C(F)(F)F (configuration not stated) | 614 | -6.1% (inactive) | -9.5% (inactive) | 91.2 | -140% (inactive) | 111 | -0.425 (inactive) | -0.000455 (inactive) |  | 13.7% (inactive) | 13.7% (inactive) | 0.00401 (inactive) |  |
| O=C(O)Cn1cc(C(=O)c2ccccc2)c2ccccc21 | 389 | -3.3% (inactive) | 16.7% (inactive) | 89.2 | -22.1% (inactive) | 104 | -0.352 (inactive) | 1.2e-06 (inactive) | 0.00605 (inactive) | 9.27% (inactive) | 23% (inactive) |  | inactive |
